# PubChem BioAssay AID1851 (National Center for Advancing Translational Sciences (NCATS), 2009)
# The whole screen tested about 16,000 compounds, of which about 5,700 (36%) were called active. About 24% were inconclusive and are not listed. Calls follow the shape of the dose curve; as a rule, active = well fitted curve in the direction sought with a large enough effect; inconclusive = small, poorly fitted or top-dose-only effect, or effect the other way; inactive = no such curve, though single readings can be large or run the other way. Some of the results follow. Peptide text beside a SMILES is read from it.
# Target: Cytochrome P450 1A2 (Homo sapiens) (UniProt P05177)
# Assay: Cytochrome panel assay with activity outcomes
# Conditions: recombinant CYP, pro-luciferin dealkylation, luminescence, p450-cyp1a2; series mostly up to 57.1 µM
# % is scaled to controls: 0 for no effect and ±100 for the full control effect.
# Cytochrome P450 1A2 (Homo sapiens), sequence (P05177 whole entry, looked up): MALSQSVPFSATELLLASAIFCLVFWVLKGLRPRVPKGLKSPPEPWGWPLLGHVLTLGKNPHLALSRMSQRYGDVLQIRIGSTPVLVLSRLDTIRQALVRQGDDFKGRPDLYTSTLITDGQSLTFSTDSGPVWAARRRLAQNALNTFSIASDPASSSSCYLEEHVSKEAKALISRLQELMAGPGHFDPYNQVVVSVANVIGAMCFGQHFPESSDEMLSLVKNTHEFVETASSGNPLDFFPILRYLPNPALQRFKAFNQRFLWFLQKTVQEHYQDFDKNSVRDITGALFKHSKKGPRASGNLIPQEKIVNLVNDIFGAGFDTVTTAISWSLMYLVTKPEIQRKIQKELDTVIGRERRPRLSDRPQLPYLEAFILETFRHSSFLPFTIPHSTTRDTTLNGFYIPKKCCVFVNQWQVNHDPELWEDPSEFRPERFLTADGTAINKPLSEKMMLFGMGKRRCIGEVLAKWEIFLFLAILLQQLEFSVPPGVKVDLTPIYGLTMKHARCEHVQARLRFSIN
Compound,AC50,"activity, negative = inhibition"
COC(=O)C(CC(C)C)NC(=O)C(N)Cc1ccccc1 (stereo not drawn) (H-Phe-Leu-OMe; configuration not given here),inactive,
CCNC(=O)C/C(C)=N/NC(=O)C12CC3CC(CC(C3)C1)C2,inactive,
CN1CCc2c(sc3c2c(=O)n(-c2ccccc2)c2nncn32)C1,inactive,
C[C@@]12CC(=O)[C@@H]3[C@@H](CCC4=CC(=O)CC[C@]43C)[C@@H]1CC=C2CC(=O)O,,-17% [at 11.4 µM] (inactive)
CC(/C=N/NC(=O)Cc1cccs1)=C\c1ccco1,11200 nM (active),
CC(=O)c1c(O)cc(=O)n(-c2ccccc2)c1-c1cccc2ccccc12,inactive,
C/C(=N\NC(=O)Cc1ccc(Cl)cc1)c1ccccn1,4470 nM (active),
C=CCOc1ccc(CNC(C)(C)CO)cc1OCC,inactive,
c1ccc(CNc2nc(-c3ccoc3)nc3ccccc23)cc1,631 nM (active),
O=C(CP(=O)(c1ccccc1)c1ccccc1)Nn1cnnc1,inactive,
Nc1ccc(Nc2ccccc2)cc1,12600 nM (active),
C[C@@H]1C[C@@H]2[C@H]3CCC4=CC(=O)C=C[C@]4(C)[C@]3(F)[C@@H](O)C[C@]2(C)[C@@]1(O)C(=O)CO,inactive,
CC(C)(CC(=O)Nc1ccccc1)C(=O)O,,-15.9% [at 11.4 µM] (inactive)
Cc1ccc(/C=N\NC(=O)c2cc(OCC(F)(F)F)ccc2OCC(F)(F)F)cc1,inactive,
Cc1ccc2c(CC(=O)OCc3cc(=O)n4c(n3)sc3ccccc34)coc2c1,8910 nM (active),
Cc1nc2c(OCc3ccccc3)cccn2c1CC#N,398 nM (active),
COc1ccccc1CCn1c(=O)c(-c2ccc(F)cc2)nc2cncnc21,1000 nM (active),
O=C(c1ccccc1)[C@@H]1O[C@H]1c1ccc(-c2ccccc2)cc1,6310 nM (active),
c1csc(CNc2nc(-c3ccoc3)nc3ccccc23)c1,316 nM (active),
CCCS(=O)(=O)N1CCCC(C(=O)NCCCOC(C)C)C1 (stereo unspecified),inactive,
O=C(COc1ccc(Br)cc1)N1CCC(c2ccccc2)C1 (stereo unspecified),3160 nM (active),
Nc1ccccc1SCc1csc(-c2ccc(Cl)cc2)n1,631 nM (active),
CC(C)(C)N1C(=O)[C@@H]2[C@H]3C(=CC[C@H]2C1=O)C(=O)[C@H]1O[C@H]1[C@H]3O,,-0.944% [at 11.4 µM] (inactive)
CC(=O)OC[C@@H]1O[C@@H](O/N=C2/C[C@@H](O)[C@@H](O)[C@@H]3[C@@H]4C(=O)N(C[C@@H]5CCCO5)C(=O)[C@H]4CC[C@@H]23)[C@H](OC(C)=O)[C@H](OC(C)=O)[C@@H]1OC(C)=O,,5.86% [at 11.4 µM] (inactive)

Compound,AC50,"activity, negative = inhibition"
O=C1Oc2ccccc2C2(O)C3CCCCCC3C12 (stereo unspecified),inactive,
COc1ccc(COC(=O)N/N=C2/C[C@@H](O)[C@@H](O)[C@@H]3[C@@H]4C(=O)N(C(C)(C)C)C(=O)[C@H]4CC[C@H]23)cc1,,-10.2% [at 11.4 µM] (inactive)
Cc1ccc([N+](=O)[O-])cc1NC(=S)NC(=O)CC(C)(C)C,2000 nM (active),
Cc1nc2c(O)cccc2c(=O)[nH]1,15800 nM (active),
Cc1cccc(C)c1NC(=O)COc1cccc(/C=N/NC(=O)C(=O)NCc2ccccc2)c1,inactive,
COc1ccc2c(c1)C(=NN)c1cc(OC)ccc1-2,112 nM (active),
COCCn1c(=O)c(-c2cc(F)cc(F)c2)nc2cnc(Oc3ccccc3)nc21,5010 nM (active),
COc1ncc2nc(CCc3ccccc3)c(=O)n(C3CC3)c2n1,3160 nM (active),
FC(F)(F)c1nc(-c2ccncc2)ncc1-c1nnnn1-c1ccccc1,25100 nM (active),
CCCC[S@@](=N)(=O)CC[C@@H](N)C(=O)O,inactive,
COc1ccccc1OCCOc1ccc(/C=C2/C(=N)N3OC(C)=CC3=NC2=O)cc1OC,inactive,
CCc1cc2c(nc1CC)CCN(CC/C(C)=N/OC[C@@H](O)[C@@H]1O[C@@H]3OC(C)(C)O[C@@H]3[C@H]1O)C2,,-14.1% [at 11.4 µM] (inactive)
O=C(Nc1ccc2c(c1)Cc1ccccc1-2)[C@@H]1[C@H](C(=O)O)[C@]2(Cl)C(Cl)=C(Cl)[C@@]1(Cl)C2(Cl)Cl,3160 nM (active),
CCCCCC(=O)Nc1cccc(-c2nc3ncccc3o2)c1,2000 nM (active),
O=C1C[C@@H](O)[C@@H](O)[C@@H]2[C@H]3C(=O)N(c4ccc(F)cc4F)C(=O)[C@@H]3CC[C@@H]12,,-7.03% [at 11.4 µM] (inactive)
COc1ccccc1-c1cc(NCc2cccs2)ncn1,1580 nM (active),
CN(C)CCNc1ncnc2c1sc1nc(N3CCOCC3)c3c(c12)CC(C)(C)SC3,inactive,
CCCOc1cc(N)ccc1C(=O)OCCN(CC)CC,12600 nM (active),
OCCN1CCN(c2nc(N3CCCCC3)nc(N3CCCCC3)n2)CC1,inactive,
Cc1cnc(CNc2ncnc3ccc(-c4ccoc4)cc23)cn1,12600 nM (active),
COc1cccc2cc(C(=O)CC3(O)C(=O)N(Cc4ccccc4)c4ccccc43)c(=O)oc12 (stereo unspecified),15800 nM (active),
Nc1nc2c(ncn2COC(CO)CO)c(=O)[nH]1,inactive,
FC(F)(F)c1cc(C(F)(F)F)c2ccc(N/N=C/c3cccc(Cl)c3)nc2n1,2510 nM (active),
COc1ccc(S(=O)(=O)n2ccc(-c3cnc(-c4ccccc4)s3)n2)cc1,1120 nM (active),

Compound,AC50,"activity, negative = inhibition"
COCCn1c(=O)c(C)nc2cnc(Nc3cccc(OC)c3)nc21,1000 nM (active),
COc1ccc(-n2c(=O)c(-c3cccs3)nc3cnc(N4CCNCC4)nc32)cc1,5010 nM (active),
CCC(C)NC(=O)NC(=O)N(C1CCCCC1)S(C)(=O)=O (stereo unspecified),inactive,
O=C(O)c1cc(N=Nc2ccc([N+](=O)[O-])cc2)ccc1O,,-15.2% [at 2.29 µM] (inactive)
CCOC(=O)N1CCN(S(=O)(=O)Cc2ccccc2)CC1,inactive,
O[C@H](COc1ccccc1)CN1CCCCC1,,-3.85% [at 11.4 µM] (inactive)
C[C@](O)(c1ccccc1)c1nccc2ccccc12,,-17.4% [at 11.4 µM] (inactive)
COc1ccccc1CNc1nc(-c2c(C)noc2C)nc2ccccc12,631 nM (active),
COCC(=O)Nc1ccc(-c2cn3cccnc3n2)cc1,7080 nM (active),
Cc1nn(Cc2ccc(Cl)cc2)c(C)c1NC(=O)CSc1nc2c(c(C(F)(F)F)n1)CCc1ccccc1-2,inactive,
O=c1cc(CO)oc(CN2CCCC2)c1O,inactive,
CSc1nc(-c2ccc(C)cc2)[nH]c1S(=O)(=O)c1ccccc1,14100 nM (active),
Cc1noc(C)c1-c1nccc(N2CCOCC2)n1,631 nM (active),
COCCn1c(=O)c(-c2cccc(F)c2)nc2cncnc21,2000 nM (active),
Cn1c(=O)[nH]c2ncn(C)c2c1=O,inactive,
COc1ccc(NC(=O)N(C2CCCCC2)C(C)c2cccnc2)c(OC)c1 (stereo unspecified),14100 nM (active),
Cc1cc([N+](=O)[O-])nn1CC(=O)NNC(=S)Nc1ccc(F)cc1,inactive,
O=C(CCN1C(=O)C2C3C=CC(C3)C2C1=O)Nc1ccc2ncccc2c1 (stereo unspecified),inactive,
Cc1nc2ccccc2n1CC(=O)N/N=C\c1ccccn1,inactive,
CCn1cc(C(=O)O)c(=O)c2cc(F)c(N3CCN[C@@H](C)C3)c(F)c21,inactive,
Cc1occc1C(=O)NNC(=O)c1ccc(F)cc1,inactive,
O=S(=O)(NCc1cccnc1)c1ccc(Cl)nc1,inactive,
C#CCOCCCC(=O)O,,-1.25% [at 11.4 µM] (inactive)
CC(=O)N[C@H]1[C@@H](O[C@@H](C)C(=O)O)[C@H](O)[C@H](CO)O[C@@H]1O,inactive,

Compound,AC50,"activity, negative = inhibition"
CCOc1ccc(NC(=O)Cn2nnc(C(=O)NCc3ccccc3OC)c2N)cc1,inactive,
CNC(=S)N1CCN(c2ccccc2OC)CC1,7080 nM (active),
Clc1cccc(C=NC=Nc2cccc(Cl)c2)c1,631 nM (active),
C=C[C@@]1(C)CC(=O)[C@@]2(O)[C@@]3(C)[C@H](O)CCC(C)(C)[C@@H]3[C@H](O)[C@H](OC(C)=O)[C@]2(C)O1,inactive,
Cc1cnc(CNc2nc(-c3ccc4c(c3)OCO4)nc3ccccc23)cn1,2000 nM (active),
CCCCN(CC)S(=O)(=O)N1CCC(C(=O)NCCCN2CCOCC2)CC1,inactive,
COc1ccccc1CNc1ccnc(-c2ccc3c(c2)OCO3)n1,631 nM (active),
CCOc1ccc2nc(C)cc(Nc3ccc4c(c3)OCCO4)c2c1,4470 nM (active),
CCOc1cc(C2CC(=O)c3c(ccc4ccccc34)N2)ccc1O (stereo unspecified),inactive,
O=C(CSc1ccc(Cl)cc1)Nc1ccc(N2CCN(c3ccccc3)CC2)c(F)c1,inactive,
Cc1ccc(N=Nc2ccc(N)cc2C)c(S(N)(=O)=O)c1,501 nM (active),
COCCn1c(=O)c(-c2ccccc2)nc2cnc(Oc3ccc(OC)cc3)nc21,1260 nM (active),
O=C(O)c1cccc(OCCO)c1,,-14.7% [at 11.4 µM] (inactive)
Cn1cc(-c2nc3cncnc3n(C3CC3)c2=O)c2ccccc21,200 nM (active),
O=C1NC(c2ccc(Br)cc2)Nc2sc3c(c21)CCC3 (stereo unspecified),2510 nM (active),
CCC/C=C(\CCC)C(NC(=O)c1ccc(C(F)(F)F)cc1)c1ccc(C(F)(F)F)cc1 (stereo unspecified),inactive,
CC(=O)N(C[C@@H](C)C(=O)O)c1c(I)cc(I)c(N)c1I,,-0.251% [at 25.6 µM] (inactive)
COc1ccccc1CN1CCC2(CC1)CCN(C(=O)c1ccco1)CC2,inactive,
Cc1cnc(CNc2ncnc3ccc(-c4cccc(C#N)c4)cc23)cn1,398 nM (active),
CO[C@H]1COC(=O)[C@@H](C)COC(=O)[C@@H](COCc2ccccc2)NC(=O)C/C=C\[C@H]1C,,3.03% [at 11.4 µM] (inactive)
Nc1ccccc1S[C@@H](C[N+](=O)[O-])c1ccc2c(c1)OCO2,631 nM (active),
Cc1cccc(C)c1NC(=O)[C@H](C)N,inactive,
C=CC1=C(C(=O)O)N2C(=O)[C@@H](NC(=O)/C(=N\OCC(=O)O)c3csc(N)n3)[C@@H]2SC1,inactive,
CC(C)OCCCN1CN(S(=O)(=O)c2cccc(Cl)c2)c2nc3ccccc3nc21,14100 nM (active),
